# Assay outcomes from PubChem.
# DT40 TDP1 CPT: DT40-hTDP1 cell growth loss with CPT | chicken DT40 Tdp1-/-;hTDP1 cells + 20 nM CPT, ATP luminescence, 48 h | Potency, µM (top dose mostly 46.2 µM), without a hit: at the highest dose activity change, negative = growth inhibition, most hits filed as inhibitors | actives 12% (n = 420,000) | AID 686979; note: nearly all actives have a fitted effect of over 55% in size
#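 Chicken DT40 Tdp1-/- cells stably complemented with human TDP1 were seeded at 400 cells/well in medium containing 20 nM camptothecin, exposed to pin-transferred compounds, and grown at 37 °C for at least 48 hr. Viability was read as ATP luminescence.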
# ALOX12 inh: blocks human arachidonate 12S-lipoxygenase | P18054 | purified 12hLO, xylenol orange hydroperoxide absorbance | Potency, µM (highest dose often 108 µM), without a hit: at the highest dose activity change, negative = inhibition, actives largely listed as inhibitors | actives 1.1% (n = 580,000) | AID 1671190
#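 Purified human 12hLO at 150 nM in 25 mM Hepes, 0.01% Triton X-100, pH 7.0, preincubated 15 min at room temperature with compound. Reaction started with 40 uM arachidonic acid, 30 min at room temperature. Hydroperoxide measured by Fe-xylenol orange, 573/405 nm absorbance ratio.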
# ELG1 repair inh: inhibitors of ELG1-dependent DNA repair in HEK293T cells; HEK293T ELG1-luciferase reporter, luminescence, 16 h; DNA damage induced by 5-fluorouridine; Potency, µM (top dose mostly 46.1 µM), for inactives: at the highest dose activity change, negative = inhibition, usual class: inhibitors; actives 2.3% (n = 330,000); note: nearly all actives have a fitted effect of over 55% in size
#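 Reporter activity after DNA damage by 5-fluorouridine is monitored. Compound-treated cells incubate 16 hr at 37 °C, then ONE-Glo is added for 30 min before luminescence reading.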
# TDP1 cell noCPT: qHTS for Inhibitors of human tyrosyl-DNA phosphodiesterase 1 (TDP1): qHTS in cells in absence of CPT. AID 686978, 2013. actives 15% (n = 420,000). Potency, µM (series often up to 46.2 µM), for inactives: top-dose activity change, negative = growth inhibition, most hits filed as inhibitors. DT40 Tdp1-/- hTDP1 cells, no CPT, ATP luminescence, 48 h; note: nearly all actives have a fitted effect of over 55% in size
#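 Seeded 400 DT40-hTDP1 cells/well (vehicle DMSO, no 20 nM CPT); pinned compounds; ≥48 hr at 37 °C; CellTiter-Glo luminescence as viability measure.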
# RORgamma inh: ROR gamma (mouse) transcription inhibition; AID 2551; Drosophila S2 Gal4-RORgamma UAS-luciferase reporter, 20 h; actives 5.4% (n = 310,000); Potency, µM (highest dose often 53.6 µM), for inactives: at the highest dose activity change, negative = inhibition, usual class: inhibitors; note: nearly all actives have a fitted effect of over 60% in size
# Target sequence (P51450 whole entry, looked up, the tested form may be a part): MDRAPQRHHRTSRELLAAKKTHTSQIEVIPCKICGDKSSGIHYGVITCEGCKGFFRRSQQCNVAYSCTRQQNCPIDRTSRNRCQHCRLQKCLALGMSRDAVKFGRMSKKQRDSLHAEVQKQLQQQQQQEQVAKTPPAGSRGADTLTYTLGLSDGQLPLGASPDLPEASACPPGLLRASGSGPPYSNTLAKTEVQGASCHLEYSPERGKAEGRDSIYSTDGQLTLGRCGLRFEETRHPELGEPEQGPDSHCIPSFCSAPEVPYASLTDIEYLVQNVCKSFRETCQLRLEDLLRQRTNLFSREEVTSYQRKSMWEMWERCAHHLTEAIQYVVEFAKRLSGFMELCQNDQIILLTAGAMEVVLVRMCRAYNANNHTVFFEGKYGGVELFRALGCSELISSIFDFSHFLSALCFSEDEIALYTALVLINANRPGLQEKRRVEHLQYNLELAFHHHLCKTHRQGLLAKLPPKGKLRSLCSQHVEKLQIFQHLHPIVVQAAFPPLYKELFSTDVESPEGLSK
#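 Drosophila Schneider cells stably carrying a metallothionein-driven Gal4 DBD–ROR gamma fusion and a UAS-Photinus luciferase reporter were exposed to compound for 1 hr, then induced with copper sulfate (700 uM final) for 20 hr at ambient temperature before luminescence reading.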
# Gal4-VP16 FLuc: Gal4-VP16 reporter inhibition counter-screen | Drosophila S2 Gal4-VP16 UAS-luciferase, luminescence, 20 h | Potency, µM (series often up to 53.6 µM), for inactives: top-dose activity, negative = inhibition, actives largely listed as inhibitors | actives 3.5% (n = 310,000);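 note: Gal4-VP16 expression switched on by copper sulfate through the metallothionein promoter; nearly all actives have a fitted effect of over 50% in size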
# * hit, by the source's call; ? = inconclusive; nt = not tested or not shown; [ ] = remark or other dose. Hits are enriched below; roughly 15% of the tested compounds scored in any of these assays. Calls come from the whole dose curve; as a rule, active = well fitted curve in the direction sought with a large enough effect; inconclusive = small, poorly fitted or top-dose-only effect, or another doubt; inactive = no such curve, though single readings can be large; an effect the other way counts as inactive or inconclusive. % is set by controls: 0 for no effect and ±100 for the full control effect; potency is the fitted concentration of half-maximal effect.
SMILES,DT40 TDP1 CPT,ALOX12 inh,ELG1 repair inh,TDP1 cell noCPT,RORgamma inh,Gal4-VP16 FLuc
CC(=O)NC1=NC(=O)/C(=C/c2cc(C)n(-c3cccc(C(=O)O)c3)c2C)S1,1.5%,?,-15.0%,?,-6.5%,-8.0%
C=CCOc1ccc(C2NC(=S)NC3=C2CCc2ccccc23)cc1 (configuration not stated),?,?,5.17µM*,?,3.55µM*,12.6µM*
Cn1cc(/C=C/C(=O)N2CCCC(C(F)(F)F)C2)c(=O)n(C)c1=O (configuration not stated),nt,-9.2%,nt,nt,nt,nt
Cc1ccc(-c2cc(C(=O)N/N=C\c3cnn(C)c3C)c3ccccc3n2)cc1C,11.6µM*,-20.3%,-17.0%,10.3µM*,11.2µM*,?
CCOC(=O)c1ccc(Nc2c(-c3ccc(O)c(OC)c3)nc3nc[nH]n23)cc1,11.6µM*,-8.7%,nt,16.4µM*,nt,nt
Cc1ccc(NC(=S)NC(=O)c2cncc(Br)c2)c(C)c1,1.5%,53.4%,nt,-21.2%,nt,nt
Cc1noc(C)c1CC(=O)N1Cc2ccccc2OC2(CCN(C(=O)NC(C)C)CC2)C1,nt,-4.7%[6.33 µM],nt,nt,nt,nt
Cc1nc(NC(=O)/C=C/c2ccco2)sc1C,5.17µM*,-14.1%,?,5.8µM*,-23.8%,-21.9%
CCC(C)C1NC(=S)N(C2CCCCC2)C1=O (configuration not stated),-6.4%,6.7%,-6.0%,-15.2%,6.31µM*,11.2µM*
Cn1c(SCC(=O)NCc2ccco2)nc2ccccc2c1=O,-5.8%,0.0%,-10.2%,-18.8%,44.0%,-4.6%
C=CCOc1ccc(C2NC(=O)c3ccccc3O2)cc1 (configuration not stated),-6.3%,0.2%,4.8%,-8.4%,-6.5%,?
CCOc1ccc(-c2cc(C(=O)O)c3ccccc3n2)cc1,?,?,?,?,7.94µM*,10µM*
CCn1c(SCC(=O)c2ccccc2)nc2sc3c(c2c1=O)CCN(C)C3,23.1µM*,-18.0%,?,20.6µM*,12.0%,-17.7%
C[C@H](C(=O)N1Cc2ccccc2CC2(CCCN2C)C1)c1ccccc1 (some centres not stated),nt,2.5%[6.33 µM],nt,nt,nt,nt
CN(C)c1ccc(-c2nnn(CC(=O)N3c4ccccc4CCc4ccccc43)n2)cc1,?,-4.1%,3.5%,16.4µM*,16.8%,-6.1%
CN1C2CCC1CC(OC(c1ccccc1)c1ccccc1)C2 (configuration not stated),?,4.0%,-22.7%,-35.9%,?,-12.0%
COc1ccc(CCNc2ncnc3c2c(-c2ccccc2)cn3-c2ccc(F)cc2)cc1OC,14.6µM*,-20.3%,nt,14.6µM*,nt,nt
O=S(=O)(Nc1nc2ccccc2nc1Nc1cccc(Br)c1)c1ccc(F)cc1,nt,41.3%,nt,nt,nt,nt
Cc1ccc(S(=O)(=O)N(C)c2nc3ccccc3[nH]c2=S)cc1,?,?,-11.9%,?,4.47µM*,-10.4%
CCCCN(CC)Cc1c(C)[nH]c2ccccc2c1=O,2.3%,21.1%,-15.5%,3.4%,-13.0%,23.8%
CN1C[C@@H](NC(=O)Nc2ccc(F)cc2F)C[C@H]1c1nc(-c2ccc(Cl)cc2)no1,nt,-21.9%[176 µM],nt,nt,nt,nt
COc1ccc(OC)c(CNC(=O)Cc2ccc(NC(=O)N3CCSc4ncccc43)cc2)c1,?,-20.9%,nt,?,nt,nt
O=[N+]([O-])c1cc([N+](=O)[O-])c(Oc2ccc(F)cc2)cc1NN1CCCCC1,-14.4%,-7.8%,12.2%,-7.6%,-7.2%,-3.5%
COc1ccc(N(CC(=O)Nc2ccccc2C(=O)N2CCCCCC2)S(C)(=O)=O)c(OC)c1,nt,41.7%,nt,nt,nt,nt
Cc1nc(SCc2ccc(OCCC(C)C)cc2)n[nH]1,14.6µM*,3.0%,?,?,-26.3%,?
SMILES,DT40 TDP1 CPT,ALOX12 inh,ELG1 repair inh,TDP1 cell noCPT,RORgamma inh,Gal4-VP16 FLuc
CCOC(=O)C1=C(c2ccccc2)NC(=S)NC1c1cc([N+](=O)[O-])ccc1OC (configuration not stated),-25.3%,39.8µM*,13.6%,?,12.6µM*,?
CCOC(=O)C1=CCN(S(=O)(=O)c2ccc(C)cc2)C1c1ccc(C)cc1 (configuration not stated),?,-10.6%,nt,?,nt,nt
O=C(c1ccccc1)N(Cc1ccco1)Cc1cccs1,?,-12.7%,nt,13µM*,nt,nt
O=C(Nc1cnc(-c2cccc(Cl)c2)nc1)c1cc(F)cc(F)c1,nt,15.7%,nt,nt,nt,nt
CSc1nccc(N/N=C/c2ccccc2)n1,2.0%,3.4%,?,-17.9%,-4.2%,0.3%
CCN1CCN(c2ccc(NC(=O)CCc3c(C)nc4c(-c5ccc(F)cc5)c(C)nn4c3C)cc2)CC1,10.3µM*,?,?,5.8µM*,2.2%,3.9%
Cc1ccc(S(=O)(=O)c2nc(-c3ccccc3Cl)oc2N2CCN(C)CC2)cc1,?,-28.5%,-17.6%,23.1µM*,nt,nt
COc1ccc(CCNC(=O)COC(=O)COc2c(C)cc(C)cc2C)cc1OC,-8.7%,331.2%,21.8%,2.1%,nt,nt
COc1ccccc1-c1cnc(C(O)c2ccc(C)cc2C)[nH]1 (configuration not stated),-27.8%,11.2%,nt,?,nt,nt
COc1ccc(CC(N)c2csc(NC(=O)c3cc(C(C)(C)C)oc3C)n2)cc1 (configuration not stated),23.1µM*,?,nt,?,nt,nt
Clc1cc(Br)ccc1OCCCn1ccnc1,9.0%,?,12.9%,?,-20.0%,22.5%
O=C1CN(C(=O)c2ccccc2)c2ccccc2N1,-1.5%,2.0%,17.8%,-1.8%,3.0%,4.1%
COc1cc(-c2nnc3sc(C4CCCCC4)nn23)cc(OC)c1OC,16.4µM*,nt,?,23.1µM*,?,-7.3%
Cc1nc2c(-c3ccc(F)cc3)c(C)nn2c(C)c1CCC(=O)N1CCC(Cc2ccccc2)CC1,?,?,-20.1%,23.1µM*,22.6%,1.3%
Cc1cccc(OCC(=O)Nc2ccc(N3CCN(C(=O)c4ccccc4)CC3)cc2)c1,?,-18.4%,18.4µM*,14.6µM*,27.3%,-15.5%
Cc1cccc(CNc2cc(-c3cccc(NS(C)(=O)=O)c3)ncn2)c1,?,35.5µM*,nt,?,36.5%,6.6%
CC(C)CNC(=O)N1CC(Oc2ccc(-c3nc(-c4ccccc4)no3)cc2)C1,nt,10.0%,nt,nt,nt,nt
CCC1CCCCN1S(=O)(=O)c1ccc(C(=O)Nc2sc3c(c2C(=O)NC)CCC3)cc1 (configuration not stated),20.6µM*,-24.2%,nt,16.4µM*,nt,nt
CCCCOCC(O)CCc1n[nH]c(=S)n1-c1ccccc1 (configuration not stated),-2.3%,?,-17.0%,-5.3%,-44.6%,-5.6%
Cc1ccc(OCC(O)Cn2c(=N)n(CCN3CCOCC3)c3ccccc32)cc1 (configuration not stated),?,0.0%,0.0%,23.1µM*,0.1%,-0.2%
COc1ccc(-c2cc(C(=O)N(C)CC(=O)Nc3cccc(F)c3)c3ccccc3n2)cc1,16.4µM*,?,?,?,nt,nt
